Source: publication PMC3795721, “Screening for Protein-DNA Interactions by Automatable DNA-Protein Interaction ELISA”

Biological target: AT4G31550 (Arabidopsis thaliana, UniProt Q9SV15 228-325)
Experiment: DPI-ELISA; DPI-ELISA, streptavidin 384-well plate, 1-2 pmol biotinylated dsDNA per well, crude native E. coli extract, anti-His detection; buffer as in Brand et al. [46],; high values mean tight binding
Conditions: tags: C-terminal His (pET-DEST42); label: 5' biotin on forward strand; dsDNA, one strand shown

AT4G31550, sequence (Q9SV15 228-325): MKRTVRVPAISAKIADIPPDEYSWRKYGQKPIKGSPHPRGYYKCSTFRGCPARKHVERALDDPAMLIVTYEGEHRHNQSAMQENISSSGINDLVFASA

Sequence	binding signal
AAAAAATTCTAGCTTTTAACTTTAGCAAAA	0.6 ± 0.141 absorbance
AAAAAATACTCTTCCTCGTTCTTGGTAAAA	0.57 ± 0.127 absorbance
AAAAAAATGATTTGCAGATCTCCGAGAAAA	0.935 ± 0.488 absorbance
AAAAAATTGCACCTGATACTAGGGTTAAAA	0.655 ± 0.148 absorbance
AAAAAATCCATGTTTAAGCTGGTCTCAAAA	0.695 ± 0.148 absorbance
AAAAAACCAGCCTCAGTCCTGAACAAAAAA	0.605 ± 0.0636 absorbance
AAAAAACTTGCTCCTCCGTTTTACTCAAAA	0.775 ± 0.276 absorbance
AAAAAAGGTAATGCCGGTCCCAGTATAAAA	0.525 ± 0.0778 absorbance
AAAAAATCACAATACCTTCTCGTCATAAAA	0.58 ± 0.113 absorbance
AAAAAAACGCTCAAGTCTATCAGTAGAAAA	0.74 ± 0.141 absorbance
AAAAAAAGGGTCCGGTGCATACATGTAAAA	0.57 ± 0.156 absorbance
AAAAAACTACGTATATTCAGGCCCTAAAAA	0.68 ± 0.113 absorbance
AAAAAAACGGTGTCATAGTATTAGTGAAAA	0.585 ± 0.134 absorbance
AAAAAAGTTTCTGCTTTCCCTTTCGTAAAA	0.665 ± 0.205 absorbance
AAAAAATAAACGTGTTCATACTTAGTAAAA	0.61 ± 0.0707 absorbance
AAAAAAAAATGCTAGCGCGTACGTAAAAAA	0.69 ± 0.17 absorbance
AAAAAAAGTGGCCGCTAGTCAACTCAAAAA	3.46 ± 0.389 absorbance
AAAAAAACCCGGCCGCCATGGTAGTAAAAA	0.7 ± 0.212 absorbance
AAAAAATTTGCGCTTCATCCTGCCCCAAAA	0.715 ± 0.106 absorbance

Sequence	binding signal
AAAAAAGCCCCTTGCGCCTCTCTACCAAAA	0.62 ± 0.0424 absorbance
AAAAAAGTTCGTGCTTAACCCAGTTTAAAA	0.69 ± 0.099 absorbance
AAAAAATCAAAACAACGATGCCGTTAAAAA	0.73 ± 0.0849 absorbance
AAAAAACCTTCCCCCTCTTCTGCCTTAAAA	0.665 ± 0.0354 absorbance
AAAAAAGTCATTATAACCCAAACTCTAAAA	0.5 ± 0.113 absorbance
AAAAAAAGTATCAAAGCCTAGGGCTGAAAA	0.605 ± 0.205 absorbance
AAAAAAATATTTGAGCTAGGTTATCAAAAA	0.57 ± 0.113 absorbance
AAAAAAGTATAACGTGTTGTTGACCGAAAA	3.455 ± 0.0212 absorbance
AAAAAAATCTTTGCGTCGAGATTCTTAAAA	0.59 ± 0.0707 absorbance
AAAAAATGATGTTGGCGCATTTAAACAAAA	0.53 ± 0.127 absorbance
AAAAAAAAATCGAATTTGGACTTCCGAAAA	0.775 ± 0.0354 absorbance
AAAAAACTCGCGCTTGCATCTGTGCGAAAA	0.555 ± 0.0636 absorbance
AAAAAAGTGTTTGTGCTTCTCTCTGTAAAA	0.58 ± 0.0707 absorbance
AAAAAAGGCCTTCGCTCGTGTTTACGAAAA	0.4 ± 0.0424 absorbance
AAAAAAATTTTTAGTTTTAATTTTGGAAAA	0.615 ± 0.106 absorbance
AAAAAACGCCGGACAATCAGGCGCTCAAAA	0.625 ± 0.177 absorbance
AAAAAACCGTCTTATCTCTCGTCCCTAAAA	0.565 ± 0.12 absorbance
AAAAAAATCATCCTATTGTTGCTGTCAAAA	0.665 ± 0.12 absorbance
AAAAAATCGGTACGCACCCCGGACTCAAAA	0.73 ± 0.184 absorbance
